Results: PubChem BioAssay (Tox21)
Inconclusive results are not listed. Calls of active or inactive are those of the source. Unless noted, calls come from the whole dose curve.

Tests used:
[1] = qHTS assay to identify small molecule agonists of the estrogen related receptor signaling pathway with the pleiotropic PPARgamma coactivator (PGC) from Tox21 10K library (AID 1224842; active = well fitted curve in the direction sought with a large enough effect in the repeat runs; an effect the other way counts as inactive or inconclusive; note: nearly all actives have a fitted effect of over 15% in size)
Outline: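 Luminescence from One-Glo (30 min, room temperature) measured after PGC/ERR cells had 18 h at 37 C with pinned compound (23 nL in DMSO). Cells had been seeded at 2,000 per well and pre-incubated 6 h.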

[2] = qHTS assay to identify small molecule agonists of the hypoxia (HIF-1) signaling pathway - cell viability counter screen (AID 1224844); note: nearly all actives have a fitted effect of over 50% in size
Outline: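 In this counter screen, HRE-bla ME-180 cell viability after 17 hrs of compound exposure at 37C was read by CellTiter-Glo luminescence, multiplexed with the beta-lactamase reporter measurement.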

[3] = qHTS assay to identify small molecule agonists of H2AX (AID 1224845; active = well fitted activation curve with a large enough effect in the signal ratio in the repeat runs, not every such curve was filed as active; the % refers to the signal ratio)
Outline: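 Phospho-H2AX Ser139 measured by HTRF (ex 320 nm; em 665 and 620 nm) after 24 hr antibody incubation. Compounds, 15 concentrations, 0.76% DMSO, were applied to CHO-K1 cells for 3hr at 37C before lysis.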

[4] = qHTS assay to identify small molecule agonists of H2AX - cell viability counter screen (AID 1224847);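 note: wild-type CHO-K1 cells; top concentration of the series differs between compounds; nearly all actives have a fitted effect of over 30% in size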
Outline: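 For this counter screen, overnight-attached CHO-K1 cells received test compounds (15 concentrations, 0.76% DMSO final); 3 hr later at 37C, CellTiter-Glo reagent was added and luminescence recorded after 30 min at room temperature.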

[5] = qHTS assay to identify small molecule antagonists of the estrogen related receptor (ERR) signaling pathway from Tox21 library (AID 1224848; active = well fitted curve in the direction sought with a large enough effect in the repeat runs; an effect the other way counts as inactive or inconclusive; note: nearly all actives have a fitted effect of over 50% in size)
Outline: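 Luciferase luminescence (ONE-Glo, 30 min room temperature) was the read-out. Cells of the NTP-supplied ERR line, 2,000 per well, were given 6 h at 37 C before compound addition in DMSO and 18 h exposure at 37 C.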

[6] = qHTS assay to identify small molecule agonists of the estrogen related receptor (ERR) signaling pathway from Tox21 library (AID 1224849); details: ERR reporter cell line, ONE-Glo luciferase, 18 h; at 92.4 µM (top of the series) unless noted; note: nearly all actives have a fitted effect of over 15% in size
Outline: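 Luciferase activity in ERR pathway reporter cells served as the agonist readout; exposure lasted 18 h at 37 C, with ONE-Glo detection after 30 min at room temperature.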

[7] = qHTS RealTime-Glo MT Cell Viability Assay in HepG2 cells - 24 hour (AID 1224867; active = well fitted curve in the direction sought with a large enough effect in the repeat runs; an effect the other way counts as inactive or inconclusive; note: nearly all actives have a fitted effect of over 50% in size)
Outline: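 Tox21 10K library screened in qHTS format on HepG2 cells carrying RealTime-Glo reagents. Compounds were added after a 5 h preincubation, and the luminescent signal from continuous culture was measured repeatedly during 40 h treatment.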

[8] = target: Thyrotropin receptor (Homo sapiens) (UniProt P16473); assay: qHTS assay to identify small molecule agonists of the thyroid stimulating hormone receptor (TSHR) signaling pathway (AID 1224843); note: nearly all actives have a fitted effect of over 45% in size
Sequence of Thyrotropin receptor (Homo sapiens) (P16473 whole entry, looked up): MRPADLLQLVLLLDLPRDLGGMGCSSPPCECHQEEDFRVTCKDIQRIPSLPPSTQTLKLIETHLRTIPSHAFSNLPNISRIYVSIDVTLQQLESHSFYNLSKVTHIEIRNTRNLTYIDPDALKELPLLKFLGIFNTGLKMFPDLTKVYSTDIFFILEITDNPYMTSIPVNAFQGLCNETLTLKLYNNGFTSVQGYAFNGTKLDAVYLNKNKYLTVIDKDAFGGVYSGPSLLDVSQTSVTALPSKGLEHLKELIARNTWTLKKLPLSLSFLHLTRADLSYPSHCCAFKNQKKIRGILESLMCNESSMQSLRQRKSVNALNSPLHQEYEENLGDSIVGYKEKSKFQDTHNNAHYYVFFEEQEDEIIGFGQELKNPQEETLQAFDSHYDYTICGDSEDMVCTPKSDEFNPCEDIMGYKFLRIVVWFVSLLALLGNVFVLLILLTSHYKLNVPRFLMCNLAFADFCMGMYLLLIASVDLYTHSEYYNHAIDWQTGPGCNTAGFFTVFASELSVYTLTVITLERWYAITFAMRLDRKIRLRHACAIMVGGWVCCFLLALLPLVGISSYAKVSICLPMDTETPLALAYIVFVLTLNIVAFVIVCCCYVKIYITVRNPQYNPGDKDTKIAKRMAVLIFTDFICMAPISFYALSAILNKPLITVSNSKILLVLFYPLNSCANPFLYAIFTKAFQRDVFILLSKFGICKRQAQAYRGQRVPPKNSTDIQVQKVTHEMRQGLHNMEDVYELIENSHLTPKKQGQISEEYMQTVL
Outline: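 Agonist activity read as cAMP rise via d2/cryptate HTRF competition, 1 h room-temperature detection, in HEK293 cells expressing TSHR. Fifteen-point titrations, each run in triplicate, with a 30 min room-temperature incubation beforehand.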

[9] = qHTS assay to identify small molecule agonists of the hypoxia (HIF-1) signaling pathway (AID 1224846; active = well fitted activation curve with a large enough effect in the signal ratio in the repeat runs, not every such curve was filed as active; the % refers to the signal ratio)
Outline: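 ME-180 HRE-bla reporter cells; compounds in DMSO, 17 h at 37C; read-out beta-lactamase via CCF4-AM FRET.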
% is set by controls: 0 for no effect and ±100 for the full control effect.

Cc1ccccc1OCC(=O)O
inactive: Potency [1] | outcome [2] | outcome [3] | outcome [4] | outcome [5] | activity change, positive = activation [6] 0.72% | outcome [7]

CC(C)(C)NCC(O)COc1cccc2c1CCC(=O)N2 (stereo not given)
inactive: Potency [8] | outcome [2] | outcome [3] | outcome [4]

O=C(O)Cc1ccccc1Oc1ccc(Cl)cc1Cl
inactive: Potency [8] | outcome [2] | outcome [3] | outcome [9] | outcome [4] | outcome [7]

COCCCOc1cc(C[C@@H](C[C@H](N)[C@@H](O)C[C@H](C(=O)NCC(C)(C)C(N)=O)C(C)C)C(C)C)ccc1OC
inactive: Potency [8] | outcome [2] | outcome [3] | outcome [9] | outcome [4] | outcome [7]

Cc1ccccc1C#N
inactive: Potency [8] | outcome [2] | outcome [3] | outcome [9] | outcome [4] | outcome [7]

CC(=O)O[C@@H]1CC2C3CCc4cc(OC(=O)c5ccccc5)ccc4C3CCC2(C)[C@H]1OC(C)=O (stereo not given in full)
inactive: Potency [8] | outcome [2] | outcome [3] | outcome [9] | outcome [7]

CC(C)=CCC/C(C)=C\C#N
inactive: Potency [8] | outcome [2] | outcome [3] | outcome [9] | outcome [4] | outcome [7]
